Test results published in ChEMBL document CHEMBL1961873, “Compounds: GSK PKIS; Assays: Nanosyn kinase panel” (2012).

How the values were obtained:
[1] = molecular target: Sphingosine kinase 1 (Homo sapiens) (UniProt Q9NYA1); conditions: at 1 µM;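 further: mean SPHK1 inhibition value reported from the GSK PKIS kinase panel screen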
[2] = molecular target: T1, Sphingosine kinase 2 (Homo sapiens) (UniProt Q9NRA0); conditions: at 0.1 µM
T1 sequence (whole entry): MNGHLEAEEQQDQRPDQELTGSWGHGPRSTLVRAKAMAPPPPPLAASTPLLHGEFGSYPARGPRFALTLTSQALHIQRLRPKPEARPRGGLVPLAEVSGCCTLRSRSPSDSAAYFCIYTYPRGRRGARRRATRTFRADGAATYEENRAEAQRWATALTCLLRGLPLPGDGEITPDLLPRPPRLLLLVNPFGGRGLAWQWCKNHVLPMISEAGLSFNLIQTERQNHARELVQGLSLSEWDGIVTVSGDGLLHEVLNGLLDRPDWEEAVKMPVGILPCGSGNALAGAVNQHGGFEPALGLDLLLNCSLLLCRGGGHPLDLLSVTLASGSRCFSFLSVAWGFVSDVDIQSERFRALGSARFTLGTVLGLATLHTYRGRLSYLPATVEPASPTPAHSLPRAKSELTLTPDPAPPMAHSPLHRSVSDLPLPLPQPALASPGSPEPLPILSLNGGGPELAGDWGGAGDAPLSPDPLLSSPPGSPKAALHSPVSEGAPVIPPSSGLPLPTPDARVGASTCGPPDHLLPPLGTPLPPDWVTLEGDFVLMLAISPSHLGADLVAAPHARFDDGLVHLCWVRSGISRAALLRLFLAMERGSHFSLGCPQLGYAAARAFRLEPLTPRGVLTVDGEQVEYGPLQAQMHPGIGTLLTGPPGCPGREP

[3] = molecular target: T1, Sphingosine kinase 2 (Homo sapiens); conditions: at 1 µM
[4] = molecular target: Casein kinase II subunit alpha (Homo sapiens) (UniProt P68400); conditions: at 0.1 µM
[5] = molecular target: Casein kinase II subunit alpha (Homo sapiens) (UniProt P68400); conditions: at 1 µM
[6] = molecular target: T2, Inhibitor of nuclear factor kappa-B kinase subunit alpha (Homo sapiens) (UniProt O15111); conditions: at 0.1 µM
T2 sequence (whole entry): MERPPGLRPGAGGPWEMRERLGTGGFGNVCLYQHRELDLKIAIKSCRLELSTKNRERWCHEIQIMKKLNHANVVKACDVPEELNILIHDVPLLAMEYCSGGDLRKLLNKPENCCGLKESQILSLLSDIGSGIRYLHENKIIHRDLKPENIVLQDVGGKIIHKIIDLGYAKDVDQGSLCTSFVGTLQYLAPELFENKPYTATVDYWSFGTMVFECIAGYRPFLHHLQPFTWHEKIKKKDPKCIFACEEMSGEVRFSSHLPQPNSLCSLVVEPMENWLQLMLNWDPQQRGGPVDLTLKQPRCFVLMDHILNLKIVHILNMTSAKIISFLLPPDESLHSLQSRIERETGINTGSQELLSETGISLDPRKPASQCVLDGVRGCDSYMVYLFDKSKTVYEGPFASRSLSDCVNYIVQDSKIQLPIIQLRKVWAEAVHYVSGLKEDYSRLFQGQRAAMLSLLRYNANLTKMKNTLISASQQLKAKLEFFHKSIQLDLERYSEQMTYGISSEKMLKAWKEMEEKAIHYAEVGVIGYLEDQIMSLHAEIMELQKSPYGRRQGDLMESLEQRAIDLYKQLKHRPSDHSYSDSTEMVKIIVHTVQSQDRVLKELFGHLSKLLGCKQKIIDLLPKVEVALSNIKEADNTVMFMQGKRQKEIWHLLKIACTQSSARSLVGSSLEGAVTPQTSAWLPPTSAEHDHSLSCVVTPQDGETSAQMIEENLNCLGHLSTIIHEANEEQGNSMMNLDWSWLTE

[7] = molecular target: T2, Inhibitor of nuclear factor kappa-B kinase subunit alpha (Homo sapiens); conditions: at 1 µM
[8] = molecular target: T3, Inhibitor of nuclear factor kappa-B kinase subunit beta (Homo sapiens) (UniProt O14920); conditions: at 0.1 µM
T3 sequence (whole entry): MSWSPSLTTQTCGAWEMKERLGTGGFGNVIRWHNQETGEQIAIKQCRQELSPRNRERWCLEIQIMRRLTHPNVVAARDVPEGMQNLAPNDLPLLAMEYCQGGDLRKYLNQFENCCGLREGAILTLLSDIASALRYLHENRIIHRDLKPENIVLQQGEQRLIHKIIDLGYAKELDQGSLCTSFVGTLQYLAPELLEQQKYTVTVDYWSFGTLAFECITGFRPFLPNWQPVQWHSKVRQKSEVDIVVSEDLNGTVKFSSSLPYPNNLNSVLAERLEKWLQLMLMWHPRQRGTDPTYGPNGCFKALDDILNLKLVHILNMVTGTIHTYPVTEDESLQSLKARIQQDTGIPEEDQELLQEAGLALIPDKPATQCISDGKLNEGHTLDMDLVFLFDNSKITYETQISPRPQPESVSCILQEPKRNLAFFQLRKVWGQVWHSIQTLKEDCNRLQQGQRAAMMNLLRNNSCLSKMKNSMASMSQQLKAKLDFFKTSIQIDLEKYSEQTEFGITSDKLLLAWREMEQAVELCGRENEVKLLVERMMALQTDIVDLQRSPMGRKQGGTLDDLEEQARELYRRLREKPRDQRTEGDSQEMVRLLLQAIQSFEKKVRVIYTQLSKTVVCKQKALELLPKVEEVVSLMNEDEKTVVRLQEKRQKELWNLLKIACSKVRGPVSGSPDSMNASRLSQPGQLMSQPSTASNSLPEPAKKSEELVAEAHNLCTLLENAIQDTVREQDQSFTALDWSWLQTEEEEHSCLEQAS

[9] = molecular target: T3, Inhibitor of nuclear factor kappa-B kinase subunit beta (Homo sapiens); conditions: at 1 µM
[10] = molecular target: T4, Inhibitor of nuclear factor kappa-B kinase subunit epsilon (Homo sapiens) (UniProt Q14164); conditions: at 0.1 µM
T4 sequence (whole entry): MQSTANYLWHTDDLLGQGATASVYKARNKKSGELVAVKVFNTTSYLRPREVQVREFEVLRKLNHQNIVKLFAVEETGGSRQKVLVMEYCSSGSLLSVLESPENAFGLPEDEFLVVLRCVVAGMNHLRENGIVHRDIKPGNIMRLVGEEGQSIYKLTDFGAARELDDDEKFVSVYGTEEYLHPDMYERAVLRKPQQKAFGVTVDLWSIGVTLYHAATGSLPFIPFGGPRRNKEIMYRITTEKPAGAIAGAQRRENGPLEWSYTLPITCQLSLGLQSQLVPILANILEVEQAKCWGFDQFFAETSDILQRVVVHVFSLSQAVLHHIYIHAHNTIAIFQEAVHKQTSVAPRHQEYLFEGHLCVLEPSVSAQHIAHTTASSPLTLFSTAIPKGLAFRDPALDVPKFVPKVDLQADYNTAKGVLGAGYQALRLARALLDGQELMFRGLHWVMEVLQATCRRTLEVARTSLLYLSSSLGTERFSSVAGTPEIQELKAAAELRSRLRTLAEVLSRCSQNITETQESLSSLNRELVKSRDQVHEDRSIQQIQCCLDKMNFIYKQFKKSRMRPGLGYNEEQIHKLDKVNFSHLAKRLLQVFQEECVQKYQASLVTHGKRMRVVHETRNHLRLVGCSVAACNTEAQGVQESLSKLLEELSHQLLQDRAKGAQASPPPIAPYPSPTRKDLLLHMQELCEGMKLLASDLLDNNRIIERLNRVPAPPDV

[11] = molecular target: T4, Inhibitor of nuclear factor kappa-B kinase subunit epsilon (Homo sapiens); conditions: at 1 µM
[12] = molecular target: T5, Serine/threonine-protein kinase Nek1 (Homo sapiens) (UniProt Q96PY6); conditions: at 0.1 µM
T5 sequence (whole entry): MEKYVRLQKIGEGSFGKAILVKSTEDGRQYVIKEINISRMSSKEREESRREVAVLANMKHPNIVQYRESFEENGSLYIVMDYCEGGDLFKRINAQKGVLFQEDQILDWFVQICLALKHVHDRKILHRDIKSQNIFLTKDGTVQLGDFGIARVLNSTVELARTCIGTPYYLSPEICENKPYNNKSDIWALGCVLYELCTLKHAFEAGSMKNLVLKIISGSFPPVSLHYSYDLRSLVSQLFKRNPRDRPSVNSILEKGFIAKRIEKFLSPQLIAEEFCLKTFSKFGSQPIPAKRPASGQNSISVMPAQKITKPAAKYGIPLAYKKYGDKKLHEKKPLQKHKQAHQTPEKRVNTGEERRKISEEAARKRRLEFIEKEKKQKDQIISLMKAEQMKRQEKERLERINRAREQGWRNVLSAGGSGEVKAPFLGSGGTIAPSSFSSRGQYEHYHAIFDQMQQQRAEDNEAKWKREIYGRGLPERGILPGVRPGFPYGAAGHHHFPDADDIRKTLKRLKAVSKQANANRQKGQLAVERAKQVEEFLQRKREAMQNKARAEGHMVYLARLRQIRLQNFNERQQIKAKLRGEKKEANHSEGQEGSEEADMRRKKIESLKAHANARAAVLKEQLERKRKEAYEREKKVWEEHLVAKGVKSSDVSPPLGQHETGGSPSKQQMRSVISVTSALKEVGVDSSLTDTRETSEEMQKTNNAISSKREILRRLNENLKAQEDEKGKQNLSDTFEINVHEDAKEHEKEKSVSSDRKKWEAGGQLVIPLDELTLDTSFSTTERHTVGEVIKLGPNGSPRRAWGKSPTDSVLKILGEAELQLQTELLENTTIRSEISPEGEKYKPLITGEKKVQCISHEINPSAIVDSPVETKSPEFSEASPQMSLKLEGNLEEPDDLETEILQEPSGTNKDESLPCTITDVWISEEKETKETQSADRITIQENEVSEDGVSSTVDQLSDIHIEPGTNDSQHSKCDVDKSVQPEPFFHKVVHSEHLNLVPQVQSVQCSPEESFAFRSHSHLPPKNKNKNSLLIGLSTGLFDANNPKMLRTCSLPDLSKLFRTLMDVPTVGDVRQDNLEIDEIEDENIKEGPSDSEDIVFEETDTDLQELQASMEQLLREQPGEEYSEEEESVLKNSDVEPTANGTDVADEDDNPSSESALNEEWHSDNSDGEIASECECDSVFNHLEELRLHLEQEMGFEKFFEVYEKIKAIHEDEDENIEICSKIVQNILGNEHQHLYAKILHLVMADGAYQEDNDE

[13] = molecular target: T5, Serine/threonine-protein kinase Nek1 (Homo sapiens); conditions: at 1 µM
[14] = molecular target: T6, Serine/threonine-protein kinase Nek2 (Homo sapiens) (UniProt P51955); conditions: at 0.1 µM
T6 sequence (whole entry): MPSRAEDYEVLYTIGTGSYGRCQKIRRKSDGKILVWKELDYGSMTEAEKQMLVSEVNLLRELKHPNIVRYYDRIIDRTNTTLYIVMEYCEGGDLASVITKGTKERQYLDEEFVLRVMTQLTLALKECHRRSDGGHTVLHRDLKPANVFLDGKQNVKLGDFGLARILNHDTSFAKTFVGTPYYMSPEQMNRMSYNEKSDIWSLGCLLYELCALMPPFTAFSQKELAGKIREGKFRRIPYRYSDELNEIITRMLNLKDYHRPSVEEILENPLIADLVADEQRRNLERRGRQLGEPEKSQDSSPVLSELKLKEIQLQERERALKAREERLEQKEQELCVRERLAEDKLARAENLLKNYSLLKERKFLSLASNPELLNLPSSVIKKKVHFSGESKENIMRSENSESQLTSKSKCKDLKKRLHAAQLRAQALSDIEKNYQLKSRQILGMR

[15] = molecular target: T6, Serine/threonine-protein kinase Nek2 (Homo sapiens); conditions: at 1 µM
[16] = molecular target: Serine/threonine-protein kinase Nek6 (Homo sapiens) (UniProt Q9HC98); conditions: at 0.1 µM
[17] = molecular target: Serine/threonine-protein kinase Nek6 (Homo sapiens) (UniProt Q9HC98); conditions: at 1 µM
[18] = molecular target: Serine/threonine-protein kinase Nek7 (Homo sapiens) (UniProt Q8TDX7); conditions: at 0.1 µM
[19] = molecular target: Serine/threonine-protein kinase Nek7 (Homo sapiens) (UniProt Q8TDX7); conditions: at 1 µM
[20] = molecular target: T7, Serine/threonine-protein kinase Nek9 (Homo sapiens) (UniProt Q8TD19); conditions: at 0.1 µM;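 further: reported value is the mean percent inhibition of NEK9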
T7 sequence (whole entry): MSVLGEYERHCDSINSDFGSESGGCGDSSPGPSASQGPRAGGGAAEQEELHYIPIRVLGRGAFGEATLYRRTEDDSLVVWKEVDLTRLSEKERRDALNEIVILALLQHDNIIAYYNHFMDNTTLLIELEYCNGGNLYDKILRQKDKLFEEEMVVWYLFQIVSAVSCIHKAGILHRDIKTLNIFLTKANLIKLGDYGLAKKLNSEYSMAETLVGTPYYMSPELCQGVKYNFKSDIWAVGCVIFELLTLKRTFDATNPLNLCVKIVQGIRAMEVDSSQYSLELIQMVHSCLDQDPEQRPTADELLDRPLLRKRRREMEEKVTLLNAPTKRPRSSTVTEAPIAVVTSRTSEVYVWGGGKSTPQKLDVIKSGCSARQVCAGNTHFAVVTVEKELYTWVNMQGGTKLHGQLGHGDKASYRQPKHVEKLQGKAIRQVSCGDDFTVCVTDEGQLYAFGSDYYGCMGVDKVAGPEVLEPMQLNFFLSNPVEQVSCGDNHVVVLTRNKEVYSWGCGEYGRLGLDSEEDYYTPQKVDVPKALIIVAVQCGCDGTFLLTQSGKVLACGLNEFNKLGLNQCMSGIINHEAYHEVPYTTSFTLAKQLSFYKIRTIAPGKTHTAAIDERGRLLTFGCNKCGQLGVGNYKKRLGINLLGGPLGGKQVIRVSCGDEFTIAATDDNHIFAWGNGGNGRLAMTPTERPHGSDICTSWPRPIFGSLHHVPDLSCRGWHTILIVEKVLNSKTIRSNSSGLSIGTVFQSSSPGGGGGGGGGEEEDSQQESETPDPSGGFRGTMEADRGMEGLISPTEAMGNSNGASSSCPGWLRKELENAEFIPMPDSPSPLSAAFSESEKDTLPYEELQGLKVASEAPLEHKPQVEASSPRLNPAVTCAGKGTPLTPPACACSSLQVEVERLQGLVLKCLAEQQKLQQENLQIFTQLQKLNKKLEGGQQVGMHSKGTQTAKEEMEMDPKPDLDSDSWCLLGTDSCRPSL

Serine/threonine-protein kinase Nek6 (Homo sapiens), sequence (Q9HC98 whole entry): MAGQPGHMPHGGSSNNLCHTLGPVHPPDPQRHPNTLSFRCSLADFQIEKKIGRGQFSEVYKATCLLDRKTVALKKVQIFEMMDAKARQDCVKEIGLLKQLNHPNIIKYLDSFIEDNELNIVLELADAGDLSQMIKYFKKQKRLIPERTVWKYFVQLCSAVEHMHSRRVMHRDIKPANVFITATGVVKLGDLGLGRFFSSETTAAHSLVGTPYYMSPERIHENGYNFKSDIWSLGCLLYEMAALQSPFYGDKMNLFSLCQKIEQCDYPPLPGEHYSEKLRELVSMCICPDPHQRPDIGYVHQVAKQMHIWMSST
Casein kinase II subunit alpha (Homo sapiens), sequence (P68400 whole entry, looked up): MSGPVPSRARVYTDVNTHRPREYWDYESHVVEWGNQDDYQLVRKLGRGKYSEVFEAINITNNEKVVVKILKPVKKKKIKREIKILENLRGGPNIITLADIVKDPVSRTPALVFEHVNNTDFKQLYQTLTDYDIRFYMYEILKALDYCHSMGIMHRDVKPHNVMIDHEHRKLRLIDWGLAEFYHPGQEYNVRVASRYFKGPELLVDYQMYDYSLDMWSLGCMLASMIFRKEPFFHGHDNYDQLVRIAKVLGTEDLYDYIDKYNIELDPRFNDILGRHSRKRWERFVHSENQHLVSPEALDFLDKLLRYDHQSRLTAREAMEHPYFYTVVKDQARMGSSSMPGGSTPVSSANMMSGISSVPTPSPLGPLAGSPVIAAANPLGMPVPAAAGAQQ
Serine/threonine-protein kinase Nek7 (Homo sapiens), sequence (Q8TDX7 whole entry, looked up): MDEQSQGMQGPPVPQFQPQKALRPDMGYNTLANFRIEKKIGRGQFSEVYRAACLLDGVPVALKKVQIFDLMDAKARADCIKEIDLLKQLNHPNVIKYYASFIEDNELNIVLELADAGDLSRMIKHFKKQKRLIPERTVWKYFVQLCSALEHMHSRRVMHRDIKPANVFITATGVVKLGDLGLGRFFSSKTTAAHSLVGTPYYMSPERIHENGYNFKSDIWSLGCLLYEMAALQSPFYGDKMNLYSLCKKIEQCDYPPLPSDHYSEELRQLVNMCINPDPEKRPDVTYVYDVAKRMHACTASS
Sphingosine kinase 1 (Homo sapiens), sequence (Q9NYA1 whole entry): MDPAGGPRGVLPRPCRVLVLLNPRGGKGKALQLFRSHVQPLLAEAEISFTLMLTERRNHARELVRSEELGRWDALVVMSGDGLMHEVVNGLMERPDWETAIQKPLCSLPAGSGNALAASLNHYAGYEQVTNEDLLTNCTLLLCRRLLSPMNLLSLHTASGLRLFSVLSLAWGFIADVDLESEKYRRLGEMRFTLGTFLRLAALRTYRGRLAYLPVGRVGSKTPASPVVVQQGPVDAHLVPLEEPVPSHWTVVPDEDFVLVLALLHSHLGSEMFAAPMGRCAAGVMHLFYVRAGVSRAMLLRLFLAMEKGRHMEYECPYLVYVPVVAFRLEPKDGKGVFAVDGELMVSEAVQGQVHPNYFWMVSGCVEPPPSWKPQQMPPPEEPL

Structure (SMILES)	inhibition [1] [%]	inhibition [2] [%]	inhibition [3] [%]	inhibition [4] [%]	inhibition [5] [%]	inhibition [6] [%]	inhibition [7] [%]	inhibition [8] [%]	inhibition [9] [%]	inhibition [10] [%]	inhibition [11] [%]	inhibition [12] [%]	inhibition [13] [%]	inhibition [14] [%]	inhibition [15] [%]	inhibition [16] [%]	inhibition [17] [%]	inhibition [18] [%]	inhibition [19] [%]	inhibition [20] [%]
Cc1ccc2c(-c3ccnc(Nc4ccc5c(c4)OCCO5)n3)c(-c3ccc(C(F)(F)F)cc3)nn2n1	-4.65	-0.54	1.85	9.31	1.49	0.44	0.46	-1.92	-5.04	4.65	-0.03	0.53	1.72	1.37	1.37	0.53	-0.1	-0.01	0	1.38
CS(=O)(=O)Nc1cccc(-c2ccc3c(NC(=O)C4CC4)n[nH]c3c2)c1	-0.74	1	0.16	-2.9	-3.51	-2.77	-6.36	8.91	3.62	2.67	2.59	0.75	1.07	1.36	0.27	1.36	-1.38	2.34	1.08	2.01
